TWEAK Fn14 block: TWEAK-Fn14 signaling inhibition | TWEAK-stimulated Fn14 reporter cells, luciferase luminescence, 8 h | inhibition, % at 10 µM | hit rate 2% among 360,000; in the data active means inhibition above about 50%
TROY signal inh: TROY signaling inhibition. AID 1347056. inhibition, % at 10 µM. hit rate 0.98% among 360,000. Q293 LMP1-TROYcd NF-kB luciferase reporter, 4 h;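 active means compounds whose plate-normalised and pattern-corrected inhibition of the luciferase reporter signal at the single screening dose is 50% or more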
LGR2 antag: blocks bursicon-induced cAMP signaling via Drosophila LGR2. HEK293 LGR2, CRE-luciferase, bursicon-stimulated, 4 h. inhibition, % at 9.99 µM. hit rate 0.35% among 380,000;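 active means drop in luminescence signal, shown as inhibition above about 50% in the replicate tests, limit read from the data, passing the limit was not always enough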;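 further: agonist challenge used bursicon conditioned medium at about half maximal strength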
HSP90 refold inh: inhibitors of HSP90 luciferase refolding in rabbit reticulocyte lysate; hit rate 0.91% among 290,000; luciferase refolding luminescence, 3 h; inhibition, % at 5.6 µM;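 active means inhibition above the screen-wide mean plus 3 SD, computed separately per campaign, cut at about 16% in these data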;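 further: 0% = DMSO wells and 100% = 60 µM geldanamycin wells; inhibitors lower the luminescence because luciferase stays unfolded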
* marks the source's active call; other numbers are inactive results; ? = inconclusive; . = no result shown. Compounds with a hit are over-represented: about 2.2% of the library has one in this group of screens.

SMILES	TWEAK Fn14 block	TROY signal inh	LGR2 antag	HSP90 refold inh
OC1CCC(Nc2ccn3nc(-c4cccc(OCc5ccccc5)c4)cc3n2)CC1 (stereo unspecified)	42	35	52*	.
COc1ccc(NS(=O)(=O)c2ccc(N/N=C(\C)c3ccncc3)c([N+](=O)[O-])c2)cc1	74*	37	22	-2
CNC(=O)CN(Cc1ccccc1)S(=O)(=O)c1ccccc1	-13	-8	.	-1
O=C(CN1C(=O)C2C3C=CC(C3)C2C1=O)Nc1nc2ccccc2[nH]1 (stereo unspecified)	73*	.	4	4
CC(C)n1cnc2cc(NCc3ccccn3)ccc21	33	52*	.	12
O=C(Nc1ccccc1Cl)c1cc(S(=O)(=O)N2CCCC(C(=O)O)C2)ccc1F (stereo unspecified)	88*	6	22	-3
Cc1nc2ccccn2c1/C(O)=C1\C(=O)C(=O)N(CCN2CCOCC2)C1c1cccs1 (stereo unspecified)	12	-14	5	1
O=C(CSc1cccc2cccnc12)N1CCCC1	67*	-24	.	-2
Cc1ccccc1-c1ccc([C@@H]2[C@@H](CO)N3C(=O)CN(C(=O)Nc4ccc(F)cc4)C[C@@H]23)cc1	.	.	-11	.
O=C(Nc1nc(-c2cccs2)cs1)c1ccc(S(=O)(=O)N2CCCC2)cc1	93*	66*	.	6
CCN(C(=O)CC(C)C)c1nnc(Cn2nnc3ccccc32)s1	13	9	-1	-2
Cc1ccc(N/C=C/C(=O)c2cccs2)cc1	81*	55*	75*	-5
O=S(=O)(CCSc1ccccn1)c1nc2ccccc2s1	61*	34	39	-3
c1cc2[nH]snc2c2nc(C3CC3)nc12	62*	40	.	3
COc1ccc(C(=O)Nc2ccc3c(c2)OC[C@@H](C)N(C(C)=O)C[C@H](C)[C@@H](OC)CN(C)C3=O)cc1	.	.	4	.
COc1ccc(C)cc1S(=O)(=O)Nc1ccc2c(c1)OCCO2	2	-1	-1	3
CCCc1nnc(NC(=O)c2nc(S(=O)(=O)Cc3ccc(C)cc3)ncc2Cl)s1	95*	62*	-15	5
CS(=O)(=O)N1CC2(C1)[C@@H](c1ccccc1)[C@@H](CO)N2Cc1ccc(F)cc1	.	.	18	.
COc1ccc(-c2ccc(NC(=O)c3ccco3)cc2)nn1	77*	43	66*	.
O=C(C[C@@H]1C=C[C@@H](NC(=O)c2ccc(F)cc2)[C@@H](CO)O1)NCCc1ccncc1	.	.	3	.
COC(=O)C[C@@H]1CC[C@H]2[C@@H](COC[C@@H](O)CN2CCC(F)(F)F)O1	.	.	0	.
O=C(O)c1cccc(NC(=O)c2ccccc2)c1	-18	-61	29	.
Cc1cc2ncn(CCOc3ccccc3C#N)c2cc1C	55*	.	-24	-3
Cc1cccc(OCC(=O)Nc2ccc3c(c2)OCCO3)c1	-4	-51	.	1
CC(=O)c1c(C)[nH]c(C2=NNC(=NC(C)(C)C)SC2)c1C	10	-8	-43	1
SMILES	TWEAK Fn14 block	TROY signal inh	LGR2 antag	HSP90 refold inh
COc1cc(/C=N/NC(=O)COc2cccc(F)c2)ccc1OS(=O)(=O)c1ccc(C)cc1	51*	28	21	4
CN1C2CCC1/C(=C/c1cccn1C)C(=O)/C2=C\c1cccn1C	-4	1	-12	1
COc1cccc(C(=O)Nc2ccc3c(c2)C(=O)N(C)[C@@H]2CC[C@@H](CC(=O)NCC(F)(F)F)O[C@@H]2CO3)c1	.	.	18	.
Cc1ccc(NS(=O)(=O)c2cccc(C(=O)N/N=C/c3c(C)nn(-c4ccccc4)c3N3CCCC3)c2)c(C)c1	57*	14	14	5
Cc1ccc(C(=O)NCCn2ccc3ccccc32)cc1[N+](=O)[O-]	-3	-60	-29	0
O=C(N/N=C/c1cn(-c2cccs2)nc1-c1ccccc1)c1ccccc1O	91*	62*	74*	6
COc1cc(-c2cnc3c(NC=O)cc(-c4cccc(C(F)(F)F)c4)cn23)cc(OC)c1OC	75*	39	13	.
Nc1ccc(-c2nc3ccccc3o2)cc1	18	-42	-78	17*
COc1ccc(CN(C)C[C@@H]2OCCCC[C@@H](C)Oc3ccc(N(C)C)cc3C(=O)N([C@H](C)CO)C[C@H]2C)cc1	.	.	-7	.
NS(=O)(=O)c1ccc(CCNC(=O)CNC(=O)c2ccc(F)cc2)cc1	7	12	-9	0
O=C(Nc1ccc2ccccc2c1)c1ccccc1[N+](=O)[O-]	2	13	-44	.
CCN1CC(=O)N2[C@H](C1)[C@H](c1ccc(Br)cc1)[C@@H]2CO	.	.	4	.
CO[C@H]1CN(C)C(=O)c2cc(NC(=O)Nc3ccc(Cl)cc3)ccc2OC[C@@H](C)N(C(=O)Nc2c(C)noc2C)C[C@@H]1C	.	.	5	.
COC(=O)c1cccc(NC(=O)c2ccc(S(=O)(=O)N(C)c3ccccc3OC)cc2)c1	33	32	?	.
